Each sequence was assayed against ALDH1A3 (assay: pooled miR-30 sensor sort-seq; sequence = guide strand). Conditions: shRNA.
TATCTTGGTGAACTTGACCTCC gave a sensor-assay potency score (higher = more potent) of 0.362.
TTGAAGGGTTACATGTAGCAAA showed a sensor-assay potency score (higher = more potent) of -0.786.
Sequence TTCTGTTTTGACATCGAAGGGG has a sensor-assay potency score (higher = more potent) of 0.0292.
ATTGTTGATAAATATCTTGGTG was tested, and the sensor-assay potency score (higher = more potent) was -0.0591.
With TTTTTTGTGAACACGGCTGCTG the sensor-assay potency score (higher = more potent) was 0.356.
Work on TTTTGTCGAACTGCTTTTGATC yielded a sensor-assay potency score (higher = more potent) of -0.787.
TAGCAGTTGATCCAGACCGTTC showed a sensor-assay potency score (higher = more potent) of -1.2.
TTTTGAACTTCAGTATTGGTTG gave a sensor-assay potency score (higher = more potent) of -0.527.
Sequence TAGTCGGTGCTATTCGCTCTTT has a sensor-assay potency score (higher = more potent) of -0.888.
TCTGTTTTGACATCGAAGGGGT showed a sensor-assay potency score (higher = more potent) of 0.173.
TCTTTTTATCACTTCTTCGATA gave a sensor-assay potency score (higher = more potent) of -0.674.
TCATTGTTGATAAATATCTTGG gave a sensor-assay potency score (higher = more potent) of -0.45.
TTTCCTGACATTTTAAAGCCAC was tested, and the sensor-assay potency score (higher = more potent) was -0.397.
With TTTTTGTGAACACGGCTGCTGT the sensor-assay potency score (higher = more potent) was -0.433.
TTGTTGATAAATATCTTGGTGA gave a sensor-assay potency score (higher = more potent) of 0.169.
ATAAATATCTTGGTGAACTTGA showed a sensor-assay potency score (higher = more potent) of -0.0326.
With TTCGATACTTTTGAACTTCAGT the sensor-assay potency score (higher = more potent) was -0.228.
Work on TTCCACTTCACATATTTGCTCC yielded a sensor-assay potency score (higher = more potent) of -0.153.
In the case of TTTCTTGGCATACTCCACGCTC, the sensor-assay potency score (higher = more potent) is reported as -0.65.
TTTGTGAACACGGCTGCTGTGA showed a sensor-assay potency score (higher = more potent) of -0.151.

What follows are sequences tested against ALDH9A1 in the same assay as above. Conditions: shRNA.
TTTCTTGATTAGTATCTACAAG gave a sensor-assay potency score (higher = more potent) of -1.25.
In the case of TTTGCCACTTTGACAAACCCAA, the sensor-assay potency score (higher = more potent) is reported as -0.698.
Work on TTCTCTAGAAGTATGTTACTGG yielded a sensor-assay potency score (higher = more potent) of -0.159.
For TTGATTAGTATCTACAAGGCAC, the sensor-assay potency score (higher = more potent) was 0.363.
TTCAGTTGTACTGCCTCTGTAA gave a sensor-assay potency score (higher = more potent) of -0.536.
TAATACACAAGGTCTCATGTAA was tested, and the sensor-assay potency score (higher = more potent) was 0.189.
For TAATATTCGATTGTCACACGGC, the sensor-assay potency score (higher = more potent) was 0.406.
TTAATTTGGGATCTTCAGGTAC was tested, and the sensor-assay potency score (higher = more potent) was 0.221.
TTATCCTAGTCTCTTTTCCTGT showed a sensor-assay potency score (higher = more potent) of -0.816.
With TAGATTTCCTCTATCGCAGTAG the sensor-assay potency score (higher = more potent) was 0.289.
For TTAGTTAATACACAAGGTCTCA, the sensor-assay potency score (higher = more potent) was -0.528.
TTCTCTTATACTGAACGCCAAA was tested, and the sensor-assay potency score (higher = more potent) was -1.4.
TATAACCAAACGATCCACCTGG gave a sensor-assay potency score (higher = more potent) of 0.155.
TAACACTTTAGCACCCTGCTCC showed a sensor-assay potency score (higher = more potent) of 0.132.
For TCTTTCTGCACAAATACTCTTG, the sensor-assay potency score (higher = more potent) was -0.35.
Work on TAACATTCAGTTGTACTGCCTC yielded a sensor-assay potency score (higher = more potent) of -0.0109.
In the case of TTCTTGATTAGTATCTACAAGG, the sensor-assay potency score (higher = more potent) is reported as -0.856.
With TTGTTAATGAAGCACGTCCCAG the sensor-assay potency score (higher = more potent) was -1.05.
TTCACATCATTCCACAGCGTGG was tested, and the sensor-assay potency score (higher = more potent) was -1.5.
TAATACTCCAGGCACTGCCAGG was tested, and the sensor-assay potency score (higher = more potent) was -1.24.

From the OligoGym collection
Also: reference of the scale not given here.
